# The panel holds about 83,000 compounds, 20% with a hit somewhere; the sample as a whole holds those more often.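 Negative percent growth values reflect cell death: -40 means 40% of the cells present at the start died, and -100 means all died.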 Unmarked numbers belong to inactive results. Activity calls are given as the source filed them. Rule for the calls: active = growth percent below 10; inactive = the rest.
# What was measured:
# Experiment in all cases: NCI-60 one-dose screen, 48 h (100 = growth as untreated, 0 = no growth, -100 = all killed)
# Conditions in all cases: 10 µM unless noted
# BT-549 breast = system: BT-549 breast
# SW-620 colon = system: SW-620 colon
# MCF7 breast = system: MCF7 breast
# HCT-116 colon = system: HCT-116 colon
# HCC-2998 colon = system: HCC-2998 colon
# KM12 colon = system: KM12 colon
# MDA-MB-435 melanoma = system: MDA-MB-435 melanoma
Structure (SMILES),growth (BT-549 breast),growth (SW-620 colon),growth (MCF7 breast),growth (HCT-116 colon),growth (HCC-2998 colon),growth (KM12 colon),growth (MDA-MB-435 melanoma)
CN(C(=O)c1ccccc1)N(C)C(=O)c1ccccc1,97%,106%,95.2%,100%,116%,113%,–
CC[C@H](C)C(=O)O[C@H]1C[C@@H](C)C=C2C=C[C@H](C)[C@H](CC[C@@H]3C[C@@H](O)CC(=O)O3)[C@H]21,82.4%,99.2%,–,51.7%,97.5%,109%,87.8%
O=C(c1ccccc1)c1ccco1,97.8%,110%,93.2%,102%,–,107%,–
Cc1c(N(C)CS(=O)(=O)O)c(=O)n(-c2ccccc2)n1C,96.5%,108%,–,105%,121%,109%,103%
CC(=O)NCCSC(=O)C(=O)SCCNC(C)=O,–,116%,125%,110%,-45.3% (active),107%,106%
COc1ccc(/C(=C2\O[C@@H]([C@H](O)CO)[C@H]3OC(C)(C)O[C@@H]23)c2cc(OC)c(OC)c(OC)c2)cc1O,82%,–,95.7%,89.3%,–,9.46% (active),-23.9% (active)
CN(C)c1nc(-c2ccco2)n2nc(-c3ccco3)cc2n1,94.3%,93.4%,28.3%,91.6%,88.5%,61.3%,–
CCCCCCOc1ccc(/C=N/NC(N)=S)cc1,-5% (active),23.3%,56.6%,33.6%,72.1%,48.9%,–
N=c1ccn2c(n1)O[C@@H]1[C@@H](O)[C@H](CO)O[C@@H]12,83.5%,66.5%,–,37.4%,50.2%,77.4%,57.1%
CC(=O)Nc1ccc2c(c1)Cc1c(F)c(F)c(F)c(F)c1-2,–,103%,86.7%,86.3%,–,92.8%,101%
O=C(c1nn(-c2ccc(Cl)cc2)cc1O)n1nc(C(F)(F)F)cc1-c1ccccc1,–,39.6%,44%,8.39% (active),43.2%,50.8%,48.1%
Oc1ccccc1C=Nc1ccccc1N=Cc1ccccc1O.[Cu+2],–,83.4%,27.6%,57.9%,74.2%,44.6%,56%
Cc1cc(C)n(C(=O)c2nn(-c3ccc(Cl)cc3)cc2O)n1,–,81.4%,81%,8.59% (active),82.8%,36.3%,32.1%
NC(=O)c1ccccc1NC(=O)c1ccccc1Cl,–,108%,115%,103%,116%,105%,105%
CCOc1ccccc1C(=O)OCC(=O)Nc1cccc(S(=O)(=O)N(C)C)c1,–,97%,102%,96.1%,98.9%,104%,96.2%
CCC(CCC(C)C1CCC2C3CC=C4CC(O)CCC4(C)C3CCC12C)C(C)C (configuration not stated) (tested in a mixture with another compound),–,104%,95.8%,79%,-53.1% (active),91.4%,85%
C=C(C)[C@H]1CC/C(C)=C/CC[C@]2(C)O[C@H]2CC/C(COC(C)=O)=C\C1=O,–,109%,110%,95%,103%,143%,95.2%
CCN(CC)CCOc1ccc(C2=C(c3ccccc3)CCc3cc(OC)ccc32)cc1,–,-59% (active),-9.06% (active),5.52% (active),–,-18.4% (active),-33.9% (active)
CN1CCCC1c1cccnc1 (configuration not stated),–,108%,97.1%,104%,–,104%,119%
O=C(O)C(=O)O,–,112%,98.4%,101%,–,102%,96.4%
CNc1ccc(CSc2ccc(Cl)cc2)cc1,–,109%,96.2%,91.3%,118%,111%,87.3%
COc1ccc(C2=NN(C(C)=O)C(c3cc(OC)c(OC)c(OC)c3)C2)cc1 (configuration not stated),–,98%,89.8%,103%,94.9%,60.5%,34.1%
Nc1cc(Cl)c(S(N)(=O)=O)cc1S(N)(=O)=O,–,107%,96.2%,121%,–,105%,113%
C[n+]1ccc(Nc2ccc(NC(=O)c3ccc(Nc4cc[n+](C)c5ccc(N)cc45)cc3)cc2)cc1,–,105%,96.2%,95%,-27.7% (active),109%,88.7%

Structure (SMILES),growth (BT-549 breast),growth (SW-620 colon),growth (MCF7 breast),growth (HCT-116 colon),growth (HCC-2998 colon),growth (KM12 colon),growth (MDA-MB-435 melanoma)
O=C1NCC(Nc2ccc(Br)cc2Cl)C(=O)N1 (configuration not stated),–,100%,103%,102%,116%,108%,111%
CCOC(=O)C(C(C)=O)c1nc2sc3cc(Cl)ccc3n2c(=N)c1C#N (configuration not stated),–,98.4%,58.8%,103%,131%,44.1%,104%
CCN(CC)CCOc1ccccc1-n1c(C)ccc1-c1ccccc1,–,36.7%,98.3%,–,24.2%,50.6%,42.1%
O=C(O)c1ccccc1C(=O)OC1CCCC2CCCC21 (configuration not stated),–,111%,94.6%,112%,98.5%,106%,118%
C=CCOc1ccc2c(c1)CC[C@@H]1[C@@H]2CC[C@@]2(C)[C@H]1CC[C@]2(C)O,–,64.3%,117%,94.4%,94.8%,58.2%,86.9%
CCOC(=O)C(Cc1ccccc1)(C(=O)OCC)C(Br)C(=O)c1ccccc1 (configuration not stated),–,39.8%,56.9%,53.3%,100%,97.9%,77.3%
Nc1nc(Cl)c2[nH]cnc2n1,–,105%,108%,104%,-51.2% (active),109%,102%
CC(C)(C)c1ccc(S(=O)(=O)O)s1,–,108%,98%,107%,112%,112%,102%
Cc1c(C(N)=O)sc2ncn(CC(=O)Nc3ccc(Cl)cc3)c(=O)c12,–,106%,108%,105%,118%,117%,106%
O=C1CC(C(F)(F)F)=NN1C(=O)c1nn(-c2ccc(Cl)cc2)cc1O,–,97.1%,102%,74.1%,89.7%,79.9%,95.3%
COc1ccc(/C=N\Nc2ccc([N+](=O)[O-])cn2)cc1OC,–,61.5%,74.7%,17.1%,99.7%,44.1%,72.9%
O=[N+]([O-])c1ccc(N/N=C/c2c(O)ccc3ccccc23)nc1,–,48.7%,17.3%,25.9%,54.2%,44.2%,58.5%
C[C@]12C[C@H](O)[C@H]3[C@@H](CCC4=CC(=O)CC[C@@]43C)[C@@H]1CC[C@@H]2C(=O)CO,–,99.1%,101%,106%,–,99.9%,103%
CCCCC1Nc2nc(SC)n(C)c(=O)c2CN(Cc2ccccc2)C1=O (configuration not stated),–,107%,100%,97.3%,94.3%,105%,99.4%
CCN(CC)CCCCNc1c2ccccc2[n+](C)c2c1[nH]c1ccccc12,–,-7.04% (active),-7.18% (active),0.472% (active),-56.4% (active),-12.9% (active),-77.1% (active)
CC1=CSC2=NCCN12,–,102%,96.6%,111%,108%,109%,111%
O=C(/C=C/c1cccnc1)/C=C/c1cccnc1,–,-68.6% (active),-39.4% (active),-92.7% (active),-70.6% (active),-85.1% (active),-28.9% (active)
CCCOc1ccc2c(c1)CC[C@@H]1[C@@H]2CC[C@@]2(C)[C@H]1CC[C@]2(C)O,–,53.8%,101%,83.9%,74.7%,35.6%,84.3%
O=c1[nH]c(=O)n(C2CC(O)C(CO)O2)cc1C(F)(F)F (configuration not stated),–,52.7%,23.6%,39.4%,–,51.8%,47.8%
COc1ccc2[nH]c(-c3ccccc3)cc2c1,–,102%,95%,100%,118%,99.3%,100%
COc1ccc(Cn2cc3c(c2-c2ccccc2)CCc2cncnc2-3)cc1,–,27.5%,39.4%,27.2%,53.1%,26.6%,0.92% (active)
C=C(C)[C@H]1CC/C(C)=C/CC[C@]2(C)O[C@H]2CC/C(C=O)=C\C1O (some centres not stated),–,108%,97.2%,105%,111%,114%,120%
C=C(C)[C@@H]1C/C=C(/C=O)CC[C@@H]2O[C@@]2(C)CC/C=C(\C)CC1,–,115%,106%,105%,126%,122%,107%
